In PubChem BioAssay AID588852 (The Scripps Research Institute Molecular Screening Center, 2011):
Among all 360,000 compounds or so, about 4,600 (1.3%) were called active.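 Rule for the calls: active = percent inhibition above its own plate's cutoff, namely the mean of that plate's compound wells plus 3 SD; inactive = the rest.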 Shown is part of a subset that was picked to be rich in actives.

Each compound was assayed against Muscarinic acetylcholine receptor M1 (Homo sapiens) (UniProt P11229) (assay: human M1 muscarinic receptor antagonists, primary screen, CHO-K1 cells, Fluo-8 calcium fluorescence, 1536-well (AID 588852;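 note: peak over basal fluorescence ratio during 140 s after agonist addition; 0% = ACh EC80 plus DMSO and 100% = DMSO alone without agonist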)). Conditions: CHO-K1 hM1, Fluo-8 calcium fluorescence, ACh EC80 antagonist; at 3 µM; active compounds read high.
Chain of Muscarinic acetylcholine receptor M1 (Homo sapiens) (P11229 whole entry, looked up): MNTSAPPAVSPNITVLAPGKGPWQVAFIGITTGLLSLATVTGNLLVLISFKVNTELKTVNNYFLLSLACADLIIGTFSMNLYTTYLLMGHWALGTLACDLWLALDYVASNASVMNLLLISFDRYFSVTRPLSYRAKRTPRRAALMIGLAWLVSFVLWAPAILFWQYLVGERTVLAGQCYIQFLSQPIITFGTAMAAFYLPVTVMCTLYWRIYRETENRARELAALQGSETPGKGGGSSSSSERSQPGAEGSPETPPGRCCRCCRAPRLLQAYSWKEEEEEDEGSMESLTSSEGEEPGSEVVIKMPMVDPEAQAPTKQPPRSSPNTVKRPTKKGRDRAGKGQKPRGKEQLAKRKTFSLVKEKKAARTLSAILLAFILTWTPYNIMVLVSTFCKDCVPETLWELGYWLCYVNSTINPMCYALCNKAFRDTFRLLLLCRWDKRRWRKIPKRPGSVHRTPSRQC

SMILES | inhibition
COc1ccccc1NC(=O)COC(=O)c1ccccc1SCC(=O)N1CCCC1 | -4.49% (inactive)
CC(C)(C)OC(=O)N1CCN(C(=O)c2[nH]c(C(F)(F)F)nc2-c2ccccc2)CC1 | -33.3% (inactive)
OC[C@@H]1CN(Cc2ccc(-c3ccccc3)cc2)C[C@H](n2cnc3c(NC4CCCC4)ncnc32)O1 | 32% (active)
CCc1cc2c(SCC(=O)Nc3ncc(Cl)c(C)c3Cl)ncnc2s1 | 3.21% (inactive)
Fc1ccc(CNCc2ccc(Br)cc2)cc1 | -0.53% (inactive)
Cc1cccc(CSc2nc3c(c(=O)n2C)SCC3)c1 | 55.3% (active)
CC(OC(=O)c1ccc(NC(=O)CC#N)cc1)C(=O)Nc1ccc(S(=O)(=O)N2CCCC2)cc1 (centres undefined) | 32.6% (inactive)
COC(=O)c1ccc2nc(-c3ccc(OC)c(OC)c3)c(Cc3ccccc3)n2c1 | -24% (inactive)
CCOC(=O)c1ccccc1NS(=O)(=O)c1c(C)nc2sccn2c1=O | 6.39% (inactive)
CCc1nc2nc(C)c(NS(=O)(=O)c3ccc4c(c3)CCCC4)c(=O)n2[nH]1 | 12.2% (inactive)
Cc1cc(=O)oc2cc(OCC3CC(c4ccccc4Cl)=NO3)ccc12 (centres undefined) | -6.21% (inactive)
Cc1ccccc1NC(=S)NC(=O)Cc1ccc(Cl)cc1 | 14.3% (inactive)
CN(C)CC/C=C1\c2ccccc2CSc2ccccc21 | 96.1% (active)
CCc1ccc([C@@H]2CC(=O)[C@@H]3CN(S(=O)(=O)c4ccc(C)cc4)[C@H](c4ccc(Cl)cc4)C[C@@H]3N2S(=O)(=O)c2ccc(C)cc2)cc1 | -3.63% (inactive)
COCC(C)NCc1cc(Br)ccc1OC (centres undefined) | -2.87% (inactive)
CC1(Cc2ccccc2C#N)C(=O)Nc2ccc(-c3ccc4[nH]ccc4c3)cc21 (centres undefined) | 8.72% (inactive)
O=C(C1CCC1)N1CCc2cc(S(=O)(=O)NCc3cccnc3)ccc21 | -15.2% (inactive)
COc1ccc(OCCNS(=O)(=O)Cc2ccccc2)cc1 | -0.06% (inactive)
COc1ccc(S(=O)(=O)NC(C)C(=O)N2CCCCCC2)cc1 (centres undefined) | -12.2% (inactive)
CCCCC(=O)NNC(=S)NC(=O)C(c1ccccc1)c1ccccc1 | 68.7% (active)
Cc1ccc(C(=O)NCC(=O)NCc2cc(=O)n(C)c(=O)n2C)cc1 | -9.92% (inactive)
COc1ccc(-c2cc(NC(C)=O)c3ncc(-c4cc(OC)c(OC)c(OC)c4)n3c2)cn1 | -10.3% (inactive)
CC(Sc1sc(=S)sc1SC(C)C(=O)O)C(=O)O (centres undefined) | 1.12% (inactive)
Cc1cc(NC(=O)COC(=O)c2ccc(F)c(S(=O)(=O)N3CCOCC3)c2)no1 | -35% (inactive)
